Data: PubChem BioAssay
Calls of active or inactive are those of the source. Unless noted, how the calls were made is not given here.

How the values were obtained:
[1] = HepG2 liver cancer cell viability effects, profiling panel, resazurin fluorescence, 24 h, PK04 Diversity Set (AID 1172); details: higher = more signal
[2] = basal S. cerevisiae growth modulation, no modifier, primary screen, OD600, strain BY4716, 24 h, basal condition (AID 1173); details: OD600, 24 h, higher = more signal, called active from +8 up or from −8 down
[3] = MM1S myeloma cell viability, profiling panel, resazurin fluorescence, basal, 24 h, PK04 Diversity Set (AID 1174); details: higher = more signal, called active from +8 up or from −8 down;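 further: MM1S multiple myeloma cell line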
[4] = molecular target: Dihydroorotate dehydrogenase (quinone), mitochondrial (Plasmodium falciparum (isolate 3D7)) (UniProt Q08210); test: PfDHODH enzyme inhibitors, primary screen, biochemical, C-terminal His tag, absorbance 600 nm (AID 1175); details: DCIP absorbance 600 nm, higher = more signal, called active from +8 up or from −8 down;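 further: recombinant parasite enzyme with a five histidine tag at its C terminus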
Chain of Dihydroorotate dehydrogenase (quinone), mitochondrial (Plasmodium falciparum (isolate 3D7)) (Q08210 whole entry, looked up): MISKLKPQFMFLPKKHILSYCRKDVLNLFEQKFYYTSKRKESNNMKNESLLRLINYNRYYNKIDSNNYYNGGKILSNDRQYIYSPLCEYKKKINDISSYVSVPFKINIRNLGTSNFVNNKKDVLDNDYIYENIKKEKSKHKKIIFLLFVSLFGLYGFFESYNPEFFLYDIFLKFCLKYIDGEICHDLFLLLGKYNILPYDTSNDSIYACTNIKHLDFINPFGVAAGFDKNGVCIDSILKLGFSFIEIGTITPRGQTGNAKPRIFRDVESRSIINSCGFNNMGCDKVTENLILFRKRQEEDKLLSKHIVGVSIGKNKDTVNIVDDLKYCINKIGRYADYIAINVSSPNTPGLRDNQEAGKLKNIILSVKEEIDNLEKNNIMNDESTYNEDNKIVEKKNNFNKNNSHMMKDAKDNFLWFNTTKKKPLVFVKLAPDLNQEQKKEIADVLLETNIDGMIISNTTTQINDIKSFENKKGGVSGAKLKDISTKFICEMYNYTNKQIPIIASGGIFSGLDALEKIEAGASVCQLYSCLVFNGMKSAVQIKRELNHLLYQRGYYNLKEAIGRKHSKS

[5] = P. aeruginosa biofilm formation inhibitors, primary screen, strain PAO1, LB-PBS medium, absorbance 600 nm (AID 1176); details: P. aeruginosa PAO1 growth/biofilm, A600, 12 h; higher = more signal
[6] = S. cerevisiae RM11-1a growth modifiers, primary screen, strain RM11-1a, OD600, basal, 24 h (AID 1177); details: OD600, 24 h, higher = more signal, called active from +8 up or from −8 down;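 further: cultures grown under basal conditions with no added stressor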
[7] = E. coli acrAB mutant growth effects, primary screen, E. coli filamentation inducers, strain DRC39, OD650, 24 h (AID 1178); details: higher = more signal, called active from +8 up or from −8 down;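 further: growth measured as culture turbidity by optical density at 650 nm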
[8] = E. coli acrAB mutant growth effects, primary screen, E. coli filamentation inducers, strain DRC39, OD650, 48 h (AID 1179);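 further: screen aims at cell division blockers that make cells filament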; details: E. coli DRC39 delta-acrAB growth, higher = more signal, called active from +8 up or from −8 down
[9] = RPMI8226 myeloma cell viability, profiling panel, resazurin fluorescence, basal, 24 h, PK04 Diversity Set (AID 1180); details: higher = more signal;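 further: RPMI8826 multiple myeloma cell line at 5000 cells per well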
[10] = molecular target: E3 ubiquitin-protein ligase XIAP (Homo sapiens) (UniProt P98170); test: XIAP binders, primary screen, biophysical, small-molecule microarray, fluorescence 635 nm (AID 1181); details: small-molecule microarray binding, higher = more signal;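 further: score merges 667 nm emission and signal to noise over triplicate slides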
Chain of E3 ubiquitin-protein ligase XIAP (Homo sapiens) (P98170 whole entry, looked up): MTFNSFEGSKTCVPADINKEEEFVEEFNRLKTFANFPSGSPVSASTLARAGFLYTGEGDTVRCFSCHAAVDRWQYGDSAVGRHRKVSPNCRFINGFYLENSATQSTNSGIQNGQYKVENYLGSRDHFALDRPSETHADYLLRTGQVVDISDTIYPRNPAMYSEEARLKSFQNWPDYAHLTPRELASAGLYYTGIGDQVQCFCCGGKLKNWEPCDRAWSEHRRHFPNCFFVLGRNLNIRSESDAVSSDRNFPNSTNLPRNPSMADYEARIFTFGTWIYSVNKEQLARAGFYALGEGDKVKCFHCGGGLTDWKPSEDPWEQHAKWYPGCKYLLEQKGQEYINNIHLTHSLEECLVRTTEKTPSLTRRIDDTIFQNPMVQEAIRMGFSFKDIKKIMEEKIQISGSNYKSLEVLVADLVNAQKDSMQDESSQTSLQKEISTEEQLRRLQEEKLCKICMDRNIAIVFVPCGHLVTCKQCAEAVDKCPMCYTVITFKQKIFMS

[11] = system: XIP peptide (Xip251-270) binding; test: small-molecule binders of XIP peptide, primary screen, biochemical, small-molecule microarray, fluorescence 635/667 nm, 0.1 µg/mL protein (AID 1182); details: fluorescent protein binding, 635 nm, higher = more signal, called active from +8 up or from −8 down
[12] = system: XIP peptide (Xip251-270); test: small-molecule binders of XIP peptide, primary screen, biochemical, small-molecule microarray, fluorescence 635/667 nm, 0.5 µg/mL protein (AID 1183); details: small-molecule microarray binding, fluorescence 635 nm; higher = more signal
[13] = Plasmodium falciparum growth inhibition, primary screen, strain 3D7, DAPI fluorescence, 100 nL (AID 1184);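 further: parasites grown inside human red blood cells in medium with human serum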; details: P. falciparum 3D7 growth, 3 d, higher = more signal
[14] = molecular target: Homeobox protein Hox-A13 (Mus musculus) (UniProt Q62424); test: inhibitors of HoxA13-DNA binding, primary screen, biochemical, fluorescence polarization, labeled oligonucleotide (AID 1185); details: 15 min, higher = more signal, called active from +8 up or from −8 down
Chain of Homeobox protein Hox-A13 (Mus musculus) (Q62424 whole entry, looked up): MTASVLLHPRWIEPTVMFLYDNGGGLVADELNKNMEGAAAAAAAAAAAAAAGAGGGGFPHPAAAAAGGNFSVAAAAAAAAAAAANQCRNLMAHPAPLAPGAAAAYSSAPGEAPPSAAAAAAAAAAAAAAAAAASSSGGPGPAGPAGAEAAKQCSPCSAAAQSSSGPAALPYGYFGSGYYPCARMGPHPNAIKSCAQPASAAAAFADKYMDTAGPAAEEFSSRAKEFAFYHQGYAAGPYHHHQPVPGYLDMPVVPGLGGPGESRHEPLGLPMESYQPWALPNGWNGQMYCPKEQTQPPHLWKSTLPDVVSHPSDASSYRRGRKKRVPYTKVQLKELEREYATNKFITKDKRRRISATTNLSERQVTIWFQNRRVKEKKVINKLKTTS

[15] = inhibitors of hydroxyurea-induced Chk1 phosphorylation, primary screen, imaging, HeLa, phospho-Chk1 antibody, percent positive cells (AID 1186); details: hydroxyurea-induced phospho-Chk1 immunofluorescence imaging, higher = more signal
[16] = inhibitors of hydroxyurea-induced Chk1 phosphorylation, primary screen, imaging, HeLa, phospho-Chk1 nuclear intensity (AID 1187); details: hydroxyurea-induced phospho-Chk1 immunofluorescence imaging, higher = more signal

Structure (SMILES)	z-score [1]	z-score [2]	z-score [3]	composite z-score [4]	z-score [5]	z-score [6]	z-score [7]	z-score [8]	z-score [9]	composite z-score [10]	composite z-score [11]	composite z-score [12]	z-score [13]	z-score [14]	z-score [15]	z-score [16]
CCCCC=C[C@@H](NC(=O)C(C)(C)C)c1ccccc1	-1.12	2.43 (inactive)	-2.58 (inactive)	0.507 (inactive)	0.563 (inactive)	2.07 (inactive)	-0.275 (inactive)	-0.0819 (inactive)	-3.59	-0.0095	1.38 (inactive)	0.324	-0.501	-0.258 (inactive)	0.579 (inactive)	-0.124 (inactive)
COCCCNC(=O)[C@@]1(c2ccc([N+](=O)[O-])cc2)CC(=O)N(C2CCCCC2)[C@@H]1c1ccc(CO)cc1I	0.545	-0.24 (inactive)	0.678 (inactive)	0.219 (inactive)	0.966 (inactive)	-0.251 (inactive)	0.0675 (inactive)	-0.279 (inactive)	1.16	0.0449	0.266 (inactive)	0.728	-0.768	-4.5 (inactive)	0.237 (inactive)	0.36 (inactive)
COC(=O)[C@@]1(Cc2ccccc2)[C@H]2c3cc(C(=O)N(C)C)n(CCF)c3C[C@H]2CN1C(=O)c1ccccc1	-0.537	1.34 (inactive)	-0.878 (inactive)	0.288 (inactive)	0.715 (inactive)	0.155 (inactive)	-0.407 (inactive)	0.0857 (inactive)	-0.329	0.0635	1.3 (inactive)	-0.504	-0.684	-4.95 (inactive)	-0.441 (inactive)	-0.748 (inactive)
C=C(CCCC)C(=O)CC[C@H](OC(=O)c1ccccc1-c1ccccc1C(=O)O)c1cccc(OCCO)c1	-1.01	-1.21 (inactive)	-0.821 (inactive)	-0.347 (inactive)	1.09 (inactive)	0.0742 (inactive)	-0.778 (inactive)	-0.689 (inactive)	-0.432	-0.138	-0.459 (inactive)	0.614	-2.65	-6.4 (inactive)	1.01 (inactive)	0.182 (inactive)
O=C1OCCC/C=C\[C@H]2OC34C=CCN(Cc5ccccc5)C(=O)[C@H]3N(CCO)C(=O)[C@@H]4C12 (stereo partly drawn)	-0.122	-0.662 (inactive)	0.99 (inactive)	-0.0771 (inactive)	-0.152 (inactive)	-0.23 (inactive)	1.68 (inactive)	1.89 (inactive)	0.936	0.0015	1.68 (inactive)	-0.0058	0.499	-5.69 (inactive)	-0.909 (inactive)	-0.375 (inactive)
O=C/C=C/c1ccc(-c2ccccc2)cc1	-0.0736	-18.6 (active)	-1.08 (inactive)	-2.53 (inactive)	-0.944 (inactive)	-21.6 (active)	1.29 (inactive)	0.917 (inactive)	-5.15	0.0097	-1.46 (inactive)	-0.548	0.886	-1.34 (inactive)	0.236 (inactive)	0.792 (inactive)
COc1ccc(C(O)C2C=CC3C(=O)N(C)C(=O)C3N2Nc2ccccc2)cc1 (stereo not drawn)	-1.73	-3.09 (inactive)	-0.956 (inactive)	-0.685 (inactive)	1.33 (inactive)	-0.119 (inactive)	-0.386 (inactive)	-0.605 (inactive)	-1.08	0.032	0.488 (inactive)	0.592	-0.142	-3.64 (inactive)	0.158 (inactive)	-0.0307 (inactive)
COC(=O)C1(CC(C)C)C=C2C(=C(C)C(=O)C2C)CN1 (stereo not drawn)	-1.23	1.84 (inactive)	-1.78 (inactive)	-1.11 (inactive)	0.715 (inactive)	0.386 (inactive)	-0.43 (inactive)	-0.078 (inactive)	-1.8	0.0408	-0.583 (inactive)	0.992	0.51	-4.02 (inactive)	0.886 (inactive)	0.911 (inactive)
O=C1C2C=CC(C(O)C(c3ccccc3)c3ccccc3)N(Nc3ccccc3F)C2C(=O)N1c1ccccc1 (stereo not drawn)	-0.353	-0.704 (inactive)	-0.813 (inactive)	1.68 (inactive)	0.34 (inactive)	1.52 (inactive)	-0.872 (inactive)	-0.82 (inactive)	-1.32	0.0617	0.814 (inactive)	0.768	-0.373	-2.65 (inactive)	0.837 (inactive)	0.29 (inactive)
COCCOC(=O)N1C(=O)[C@@]2(c3cc(C#CCNC(N)=O)ccc31)[C@H](C(N)=O)[C@H]1C(=O)O[C@H](c3ccccc3)[C@H](c3ccccc3)N1[C@@H]2c1ccc(O)cc1	0.296	-0.156 (inactive)	-0.477 (inactive)	0.303 (inactive)	1.01 (inactive)	0.532 (inactive)	0.769 (inactive)	1.33 (inactive)	-0.392	-0.245	0.201 (inactive)	-0.532	1.75	-3.48 (inactive)	0.319 (inactive)	0.888 (inactive)
CC(C)(C)OC(=O)CC[C@@]1(C(N)=O)N=C(c2ccc(OCCCO)cc2)O[C@@H]1c1ccccc1CN=[N+]=[N-]	0.372	-0.0901 (inactive)	-0.599 (inactive)	-1 (inactive)	0.122 (inactive)	0.0861 (inactive)	-0.0622 (inactive)	0.131 (inactive)	-0.17	0.119	-0.015 (inactive)	0.297	1.1	-4.71 (inactive)	0.3 (inactive)	0.317 (inactive)
Cc1cccc([C@H]2C[C@H]3C(Br)=C[C@@]2(CO)C(=O)[C@]32CO2)c1	0.888	-5.63 (inactive)	-0.398 (inactive)	-0.287 (inactive)	0.343 (inactive)	-0.169 (inactive)	0.258 (inactive)	0.294 (inactive)	0.214	0.273	1.48 (inactive)	0.137	1.54	-1.41 (inactive)	-0.272 (inactive)	-0.557 (inactive)
C=CC[C@]1(C(=O)NCCN2CCOCC2)N=C(c2ccc(OCCCO)cc2)O[C@H]1c1ccccc1	0.543	-0.916 (inactive)	0.635 (inactive)	0.507 (inactive)	0.509 (inactive)	-0.548 (inactive)	-0.0082 (inactive)	-0.864 (inactive)	0.749	-0.0351	0.212 (inactive)	0.492	-0.188	-6.22 (inactive)	-0.116 (inactive)	0.106 (inactive)
COc1ccc([Si](C)(C)[C@@H]2[C@@H](CC(=O)N3CCC[C@H]3CO)O[C@]3(C(=O)N(Cc4cccc(N5C(=O)c6cccc7cccc5c67)c4)c4ccccc43)[C@H]2C)cc1	-0.49	0.313 (inactive)	-1.84 (inactive)	-1.54 (inactive)	0.343 (inactive)	0.0797 (inactive)	0.995 (inactive)	0.787 (inactive)	-1.53	0.0834	3.7 (inactive)	0.703	-2.1	-2.34 (inactive)	-0.798 (inactive)	-0.489 (inactive)
COC(=O)C(CC#Cc1ccc2c(c1)[C@]1(C(=O)N2)[C@H](C(=O)NC[C@H](O)c2ccccc2)[C@H]2C(=O)O[C@H](c3ccccc3)[C@H](c3ccccc3)N2[C@@H]1c1ccc(O)cc1)C(=O)OC	0.155	0.455 (inactive)	0.515 (inactive)	-5.06 (inactive)	1.05 (inactive)	0.518 (inactive)	-0.196 (inactive)	-0.556 (inactive)	-0.464	0.076	0.321 (inactive)	0.418	-1.05	-3.56 (inactive)	0.288 (inactive)	0.557 (inactive)
COCCOC(=O)N1C(=O)[C@@]2(c3cc(C#CC4(O)CCCCCC4)ccc31)[C@H](C(N)=O)[C@H]1C(=O)O[C@H](c3ccccc3)[C@H](c3ccccc3)N1[C@@H]2c1ccc(OCCO)cc1	-0.905	0.842 (inactive)	-3.72 (inactive)	0.42 (inactive)	2.53 (inactive)	2.58 (inactive)	0.141 (inactive)	0.282 (inactive)	-3.3	0.128	1.56 (inactive)	0.73	-1.62	-0.51 (inactive)	-0.0908 (inactive)	-0.524 (inactive)
COC(=O)[C@@]1(Cc2ccc(F)cc2)[C@H]2c3cc(C(=O)N4CCCC4)n(Cc4ccc(C(F)(F)F)nc4)c3C[C@H]2CN1C(=O)c1ccccc1	-0.213	1.12 (inactive)	-1.23 (inactive)	-0.456 (inactive)	-0.691 (inactive)	1.09 (inactive)	-0.83 (inactive)	0.0871 (inactive)	-1.11	0.153	0.216 (inactive)	0.602	-0.532	-3.29 (inactive)	0.278 (inactive)	0.554 (inactive)
C=CCOC(=O)[C@@H]1[C@H]2C(=O)O[C@H](c3ccccc3)[C@H](c3ccccc3)N2[C@H](c2ccc(OCCOC(=O)[C@@H]3C[C@@H]4C(=O)N[C@@H](CC(C)C)C(=O)N4[C@@H]3c3ccc(O)cc3)cc2)[C@@]12C(=O)Nc1ccc(I)cc12	0.438	0.893 (inactive)	0.246 (inactive)	-1.42 (inactive)	0.848 (inactive)	1.75 (inactive)	0.703 (inactive)	-0.215 (inactive)	0.676	0.155	0.78 (inactive)	0.761	-1.51	0.374 (inactive)	-0.926 (inactive)	-0.838 (inactive)
